Laboratory results reported in PubChem BioAssay AID1159580 (chemical genetic matrix, 2015).
Several values for one entry are separate records, joined by “and”; a condition that tells them apart may be missing. Equal values may be shown once. Screen size: about 5,500 compounds; about 2,000 (36%) were called active. Roughly 18% stayed inconclusive and do not appear here. Cut-off read from the data, not from the text of the source: active = normalized growth mostly below about 0.91 (no sharp cut-off); inconclusive = no clear call, values can overlap the other calls; inactive = mostly above about 0.92. The list shows a part of the results.

Test: chemical genetic growth profiling, strain panel (AID 1159580);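 note: tested at 20 µM; growth read once vehicle control cultures reached saturation at 30 °C; 1 = growth at the plate median or of vehicle wells; lower values mean less growth of the strain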
Conditions: S. cerevisiae deletion strains, growth OD

Measured: normalized growth

CNC(=O)Oc1ccc2c(c1)[C@]1(C)CCN(C)[C@@H]1N2C
inactive: locus YAL013W, strain DEP1, stronger effect = lower value 1.03 | locus YAL021C, strain ccr4, stronger effect = lower value 1 | locus YAL026C, strain drs2, stronger effect = lower value 1 | locus YAL030W, strain snc1, stronger effect = lower value 1.02 | locus YBL061C, strain skt5, stronger effect = lower value 1.02 | locus YBR009C, strain hhf1, stronger effect = lower value 0.998 | locus YBR021W, strain FUR4, stronger effect = lower value 0.99 | locus YBR023C, strain chs3, stronger effect = lower value 1.02 | locus YBR171W, strain sec66, stronger effect = lower value 1.03 | locus YBR229C, strain ROT2, stronger effect = lower value 1.01 | locus YBR231C, strain swc5, stronger effect = lower value 1.01 | locus YBR279W, strain paf1, stronger effect = lower value 1.03 | locus YCL011C, strain gbp2, stronger effect = lower value 1.03 | locus YCL016C, strain dcc1, stronger effect = lower value 1.05 | locus YCL029C, strain bik1, stronger effect = lower value 1.01 | locus YCL061C, strain MRC1, stronger effect = lower value 1.01 | locus YCL069W, strain vba3, stronger effect = lower value 1.02 | locus YCR088W, strain abp1, stronger effect = lower value 1.02 | locus YDL005C, strain med2, stronger effect = lower value 1.02 | locus YDL035C, strain GPR1, stronger effect = lower value 1.01 | locus YDL040C, strain nat1, stronger effect = lower value 1 | locus YDL074C, strain BRE1, stronger effect = lower value 1.04 | locus YDL101C, strain DUN1, stronger effect = lower value 1.01 | locus YDL134C, strain PPH21, stronger effect = lower value 1.04 | locus YDL185W, strain tfp1, stronger effect = lower value 0.992 | locus YDL192W, strain arf1, stronger effect = lower value 1.02 | locus YDR001C, strain nth1, stronger effect = lower value 1.01 | locus YDR069C, strain doa4, stronger effect = lower value 0.998 | locus YDR101C, strain arx1, stronger effect = lower value 1.02 | locus YDR137W, strain rgp1, stronger effect = lower value 1.05 | locus YDR159W, strain sac3, stronger effect = lower value 0.969 | locus YDR162C, strain NBP2, stronger effect = lower value 1.03 | locus YDR195W, strain ref2 0.977 | locus YDR297W, strain sur2, stronger effect = lower value 1.01 | locus YDR318W, strain mcm21, stronger effect = lower value 1.01 | locus YDR334W, strain swr1, stronger effect = lower value 1.02 | locus YDR335W, strain msn5, stronger effect = lower value 1.01 | locus YDR388W, stronger effect = lower value 1.01 | locus YDR392W, strain spt3, stronger effect = lower value 0.816 | locus YDR502C, strain sam2, stronger effect = lower value 1.01 | locus YEL003W, strain gim4, stronger effect = lower value 1.01 | locus YEL037C, strain rad23, stronger effect = lower value 1.01 | locus YEL061C, strain CIN8 (second series), stronger effect = lower value 1.02 | locus YEL061C, strain CIN8, stronger effect = lower value 1.01 | locus YER015W, strain faa2, stronger effect = lower value 1.01 | locus YER016W, strain bim1, stronger effect = lower value 1.02 | locus YER110C, stronger effect = lower value 1.02 | locus YER111C, strain swi4, stronger effect = lower value 1.01 | locus YER155C, strain BEM2 (second series), stronger effect = lower value 0.99 | locus YER155C, strain BEM2, stronger effect = lower value 0.993 | locus YER167W, strain BCK2, stronger effect = lower value 1.02 | locus YFR010W, strain ubp6, stronger effect = lower value 1.01 | locus YGL078C, strain dbp3, stronger effect = lower value 1.01 | locus YGL086W, strain mad1, stronger effect = lower value 0.999 | locus YGL167C, strain pmr1, stronger effect = lower value 1.02 | locus YGL173C, strain kem1, stronger effect = lower value 1.01 | locus YGL227W, strain vid30, stronger effect = lower value 1.01 | locus YGL240W, strain doc1, stronger effect = lower value 0.992 | locus YGL248W, strain PDE1, stronger effect = lower value 1.01 | locus YGL253W, strain hxk2, stronger effect = lower value 0.989 | locus YGR135W, strain pre9, stronger effect = lower value 1.03 | locus YGR229C, strain SMI1, stronger effect = lower value 1.01 | locus YGR252W, strain gcn5, stronger effect = lower value 1.03 | locus YHR013C, strain ard1, stronger effect = lower value 0.981 | locus YHR027C, strain rpn1, stronger effect = lower value 1.03 | locus YHR030C, strain SLT2, stronger effect = lower value 1.01 and 0.983 | locus YHR079C, strain IRE1 (second series), stronger effect = lower value 1 | locus YHR079C, strain IRE1, stronger effect = lower value 0.97 | locus YHR094C, strain hxt1, stronger effect = lower value 1.01 | locus YHR129C, strain ARP1, stronger effect = lower value 1.02 | locus YHR142W, strain chs7, stronger effect = lower value 1.04 | locus YHR200W, strain rpn10, stronger effect = lower value 1.01 | locus YIL066C, strain RNR3, stronger effect = lower value 1 | locus YIL073C, strain SPO22, stronger effect = lower value 0.995 | locus YIL125W, strain kgd1, stronger effect = lower value 0.999 | locus YIR030C, strain dcg1, stronger effect = lower value 0.992 | locus YJL092W, strain hpr5, stronger effect = lower value 1.01 | locus YJL095W, strain BCK1 (second series), stronger effect = lower value 1.03 | locus YJL095W, strain BCK1, stronger effect = lower value 1.04 and 0.989 | locus YJL115W, strain asf1, stronger effect = lower value 1.02 | locus YJL129C, strain trk1, stronger effect = lower value 1.08 | locus YJL134W, strain LCB3, stronger effect = lower value 1.01 | locus YJL154C, strain vps35, stronger effect = lower value 1.01 | locus YJL164C, strain tpk1, stronger effect = lower value 0.992 | locus YJL166W, strain qcr8, stronger effect = lower value 1.02 | locus YJL168C, strain set2, stronger effect = lower value 1.01 | locus YJL187C, strain SWE1 (second series), stronger effect = lower value 1.03 | locus YJL187C, strain SWE1, stronger effect = lower value 1.01 | locus YJR043C, strain POL32, stronger effect = lower value 1.04 | locus YJR066W, strain TOR1, stronger effect = lower value 0.954 | locus YJR075W, strain HOC1, stronger effect = lower value 1.03 | locus YKL009W, strain mrt4, stronger effect = lower value 1.02 | locus YKL068W, stronger effect = lower value 0.999 | locus YKL085W, strain MDH1 (second series), stronger effect = lower value 0.997 | locus YKL085W, strain MDH1, stronger effect = lower value 0.997 | locus YKL160W, strain elf1, stronger effect = lower value 1.02 | locus YKL190W, strain CNB1, stronger effect = lower value 1.01 | locus YKR001C, strain vps1, stronger effect = lower value 1.02 | locus YKR026C, strain gcn3, stronger effect = lower value 1.02 | locus YKR091W, strain srl3, stronger effect = lower value 1.02 | locus YLL001W, strain dnm1, stronger effect = lower value 1.07 | locus YLL026W, stronger effect = lower value 1.01 | locus YLL041C, strain sdh2, stronger effect = lower value 1 | locus YLR027C, strain aat2, stronger effect = lower value 0.998 | locus YLR039C, strain RIC1, stronger effect = lower value 1.12 | locus YLR058C, strain SHM2, stronger effect = lower value 1.01 | locus YLR102C, strain apc9, stronger effect = lower value 1 | locus YLR113W, strain HOG1, stronger effect = lower value 0.991 | locus YLR221C, strain rsa3, stronger effect = lower value 1.04 | locus YLR258W, strain gsy2, stronger effect = lower value 1 | locus YLR262C, strain YPT6 (second series), stronger effect = lower value 1.05 | locus YLR262C, strain YPT6, stronger effect = lower value 1.19 | locus YLR268W, strain sec22, stronger effect = lower value 1.02 | locus YLR320W, strain mms22, stronger effect = lower value 1.06 | locus YLR330W, strain CHS5, stronger effect = lower value 1.01 | locus YLR342W, strain FKS1 (second series), stronger effect = lower value 1.03 | locus YLR342W, strain FKS1, stronger effect = lower value 1.02 | locus YLR357W, strain rsc2, stronger effect = lower value 1.02 | locus YLR370C, strain arc18, stronger effect = lower value 1.03 | locus YLR371W, strain rom2, stronger effect = lower value 1 | locus YLR384C, strain iki3, stronger effect = lower value 1.02 | locus YLR418C, strain cdc73, stronger effect = lower value 0.991 | locus YML016C, strain PPZ1, stronger effect = lower value 1.01 | locus YML032C, strain rad52, stronger effect = lower value 1.01 | locus YML120C, strain ndi1, stronger effect = lower value 1.05 | locus YML124C, strain tub3, stronger effect = lower value 1.01 | locus YMR058W, strain fet3, stronger effect = lower value 1.01 | locus YMR078C, strain ctf18, stronger effect = lower value 0.996 | locus YMR125W, strain sto1, stronger effect = lower value 1.04 | locus YMR129W, stronger effect = lower value 1.01 | locus YMR205C, strain PFK2, stronger effect = lower value 1.02 | locus YMR223W, strain ubp8, stronger effect = lower value 1.01 | locus YMR231W, strain pep5, stronger effect = lower value 1 | locus YMR263W, strain SAP30, stronger effect = lower value 1.01 | locus YMR307W, strain GAS1, stronger effect = lower value 1.03 | locus YNL067W, strain RPL9B, stronger effect = lower value 1.03 | locus YNL071W, strain lat1, stronger effect = lower value 1.01 | locus YNL128W, strain TEP1, stronger effect = lower value 1.01 | locus YNL183C, strain NPR1, stronger effect = lower value 0.944 | locus YNL209W, strain ssb2, stronger effect = lower value 1.02 | locus YNL233W, strain BNI4, stronger effect = lower value 1.02 | locus YNL248C, strain rpa49, stronger effect = lower value 0.969 | locus YNL250W, strain rad50, stronger effect = lower value 1.01 | locus YNL271C, strain bni1, stronger effect = lower value 0.999 | locus YNL298W, strain CLA4, stronger effect = lower value 1.01 | locus YNL307C, strain MCK1, stronger effect = lower value 1.01 | locus YNL322C, strain KRE1 (second series), stronger effect = lower value 1.02 | locus YNR049C, strain mso1, stronger effect = lower value 1.01 | locus YNR052C, strain pop2, stronger effect = lower value 1 | locus YOL006C, strain TOP1, stronger effect = lower value 0.963 | locus YOL012C, strain htz1 0.928 | locus YOL147C, strain pex11, stronger effect = lower value 1 | locus YOR001W, strain rrp6, stronger effect = lower value 0.96 | locus YOR061W, strain CKA2, stronger effect = lower value 1.02 | locus YOR069W, strain VPS5, stronger effect = lower value 1.01 | locus YOR070C, strain gyp1, stronger effect = lower value 1.03 | locus YOR080W, strain dia2, stronger effect = lower value 1.02 | locus YOR083W, strain WHI5, stronger effect = lower value 1.03 | locus YOR106W, strain vam3, stronger effect = lower value 1.04 | locus YOR136W, strain idh2, stronger effect = lower value 1.02 | locus YOR144C, strain elg1, stronger effect = lower value 1.01 | locus YOR184W, strain ser1, stronger effect = lower value 1.06 | locus YOR231W, strain MKK1, stronger effect = lower value 0.96 | locus YOR265W, strain rbl2, stronger effect = lower value 1.01 | locus YOR270C, strain vph1, stronger effect = lower value 1.13 | locus YOR290C, strain snf2, stronger effect = lower value 1.07 | locus YOR316C, strain cot1, stronger effect = lower value 1.02 | locus YPL051W, strain arl3, stronger effect = lower value 0.978 | locus YPL078C, strain atp4, stronger effect = lower value 0.997 | locus YPL106C, strain sse1, stronger effect = lower value 1.06 | locus YPL240C, strain hsp82, stronger effect = lower value 1.03 | locus YPL241C, strain CIN2, stronger effect = lower value 1.01 | locus YPL256C, strain CLN2, stronger effect = lower value 0.986 | locus YPR119W, strain clb2, stronger effect = lower value 1.01 | locus YPR141C, strain kar3, stronger effect = lower value 1.01 | locus YPR163C, strain tif3, stronger effect = lower value 1.03 | locus YPR167C, strain met16, stronger effect = lower value 1.01 | strain wtn01, stronger effect = lower value 1.01
